Source: PubChem BioAssay
Most compounds without a hit are left out; they make up all but 4.1% or so of the library.
DAX1 inh-1 – blocks DAX1 repression of SF-1 activated StAR promoter. AID 652010. 1.1% of 370,000 active. inhibition, % at 6.8 µM. HEK293T StAR-luciferase reporter, SF-1/DAX-1 repression relief;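 active = inhibition above the mean over all tested compounds plus 3 SD, cut at about 3.6% in these data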;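 note: 0% = DAX-1 cells with DMSO and 100% = cells lacking DAX-1 with DMSO; higher inhibition means more luminescence from relief of DAX-1 repression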
DAX1 inh-2 – inhibits human nuclear receptor DAX1; HEK293 Gal4-DAX1 luciferase reporter, luminescence; inhibition, % at 6.75 µM; 0.99% of 340,000 active; AID 504766;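 active = inhibition above the mean over all tested compounds plus 3 SD, cut at about 4.2% in these data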;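 note: 0% = DAX1-transfected cells with DMSO and 100% = empty-vector control cells with DMSO; inhibition shows as a rise in luminescence from relieved DAX1 repression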
Target sequence (P51843 207-470 limits assumed): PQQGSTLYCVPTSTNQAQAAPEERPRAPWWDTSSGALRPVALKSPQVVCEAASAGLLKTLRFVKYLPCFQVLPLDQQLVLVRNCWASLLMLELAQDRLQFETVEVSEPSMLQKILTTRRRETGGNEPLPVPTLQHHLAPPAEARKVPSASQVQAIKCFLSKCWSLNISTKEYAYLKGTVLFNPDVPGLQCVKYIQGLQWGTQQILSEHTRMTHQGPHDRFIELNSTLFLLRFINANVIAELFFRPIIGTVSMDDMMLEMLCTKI
hcDAF-12 act – activates DAF-12 receptor from parasite H. contortus; AID 652067; 1.4% of 370,000 active; HEK293 hcDAF-12 lit1-tk-luc reporter, luminescence; 0% DMSO, 100% Δ7-dafachronic acid; activation, % at 6.8 µM;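 active = activation above the mean of all tested compounds plus 3 SD, cut at about 5.5% in these data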;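 note: 100% = response to 3 µM Δ7-dafachronic acid high control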
hgDAF-12 ag – agonists of H. glycines DAF-12 nuclear receptor | HEK293 GAL4-hgDAF12 UAS-luciferase reporter, agonist luminescence; normalized to butyrate control | activation, % at 6.8 µM | 1.8% of 370,000 active | AID 687014;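 active = activation above a cutoff set at the mean of all screened compounds plus 3 SD, cut at about 10% in these data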;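 note: 0% = DMSO wells and 100% = sodium butyrate wells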
ssDAF12 agonist – activates DAF-12 receptor from parasite S. stercoralis; HEK293 ssDAF-12/GRIP1 lit1-tk-luc reporter, luminescence; % of 3 µM dafachronic acid response; activation, % at 6.8 µM; 1% of 370,000 active; AID 652126;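 active = activation above the mean over all tested compounds plus 3 SD, cut at about 0.9% in these data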;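 note: 0% = DMSO-only wells and 100% = 3 µM delta7-dafachronic acid wells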
LXR ag – counter-screen for hcDAF-12 agonists: agonists of human LXR-beta | AID 743027 | shares compounds with hcDAF-12 act | activation, % at 6.8 µM | HEK293 Gal4-LXR tk-luc reporter, luminescence, 24 h; normalized: DMSO 0%, positive control 100% | 3,400 tested, under 10 active;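 active = mean percent activation of the reporter above a cutoff set as the average over tested compounds plus their standard deviation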
hcDAF12 ag – hcDAF-12 agonism, confirmation assay | HEK293 hcDAF-12 lit1-tk-luc reporter, luminescence; % of Δ7-dafachronic acid response | shares compounds with hcDAF-12 act | activation, % at 6.8 µM | 61% of 3,400 active | AID 743032;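 active = mean activation across triplicate tests above the threshold derived from the earlier primary screen, cut at about 5.5% in these data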;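 note: 0% = DMSO only wells and 100% = 3 µM Δ7-dafachronic acid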
An asterisk follows results filed as active; . = no result given.

SMILES	DAX1 inh-1	DAX1 inh-2	hcDAF-12 act	hgDAF-12 ag	ssDAF12 agonist	LXR ag	hcDAF12 ag
C/C(=N\NC(=O)c1ccccc1NC(=O)c1ccc(Cl)cc1)c1ccncc1	3	-3	11*	9	0	1	5.8*
O=C(COc1ccc2c(c1)OCO2)Nc1nccs1	2	-2	7.5*	11*	1.1*	1	6.0*
NC(=O)c1c(NC(=O)c2ccccc2F)sc2c1CCCC2	3	5.4*	9.0*	13*	0	1	7.3*
CN(CCCN1CCOCC1)C(=O)c1cc(COc2ccc(F)cc2F)on1	0	1	0	-1	-1	.	.
O=C(NCCc1ccc(F)cc1)Nc1ccc2c(c1)OCO2	2	3	2	9	0	.	.
CCCCN1C(=O)C(C(=O)OCC)CC2=C1CCCC2=O (stereo not given)	-1	0	-1	-1	-1	.	.
CCC1CCC(NC(=O)Nc2cccc(OC)c2)CC1 (stereo not given)	3	3	12*	19*	-1	1	6.2*
COc1ccc(C)cc1NC(=O)ON=C1CCCCC1	0	.	0	2	-1	.	.
Cc1ccccc1-n1nc(-c2cccnc2)cc1C(=O)NN	0	0	-2	0	-2	.	.
CN(C)c1ccc(/C=N/Nc2nncc3ccccc23)cc1	4	2	8.0*	14*	1.4*	2	11*
O=C(COc1ccc(Cc2ccccc2)cc1)c1ccc(F)cc1	0	0	3	5	-1	.	.
Cc1ccc(NC(=O)Nc2cccc(C)n2)cc1	1	2	14*	9	1.4*	1	12*
CCCC(C)NC(=O)Cc1ccccc1[N+](=O)[O-] (stereo not given)	1	1	7.3*	3	1.1*	0	5.9*
CCc1ccc(N2CC(C(=O)Nc3ccccc3N3CCCC3)CC2=O)cc1 (stereo not given)	-1	2	0	0	-1	.	.
CN(c1ccccc1)S(=O)(=O)c1ccc(C(=O)Nc2nnc(C3CC3)o2)cc1	0	1	7.2*	1	-1	0	0
Cc1onc(-c2ccccc2)c1C(=O)Nc1nc2c(s1)C(=O)CC(C)(C)C2	-1	-1	-3	1	-1	.	.
COc1ccc(C(=O)C[n+]2ccc3ccccc3c2C)cc1	1	8.6*	13*	9	1.8*	1	14*
O=C(/C=C/Nc1ccccc1C(=O)O)c1cccs1	1	0	8.4*	3	-1	0	3
O=C(c1cc(-c2ccccc2)on1)N1CCC(Oc2cccnc2)CC1	-2	.	-2	2	-2	.	.
O=C(/C=C/Nc1ccc(F)cc1)c1cccs1	4.5*	0	11*	12*	1.7*	2	18*
CN(C)c1ccc(C(=O)OCC(=O)c2cccs2)cc1	4.2*	1	8.4*	20*	1.1*	1	4
CC(C)CC1NC(=O)c2cc(Cl)ccc2-n2c1nc1ccc(F)cc1c2=O (stereo not given)	0	.	-2	-1	-1	.	.
C[C@H](NC(=O)[C@H](Cc1ccccc1)NC(=O)c1cc2cc(Cl)ccc2n1C)C(=O)O	0	0	6.8*	1	0	0	4
C#CCCN([C@H](C(=O)OC)C(C)CC)S(=O)(=O)c1ccccc1Br (stereo not given in full)	-1	.	-3	-3	-2	.	.
COc1ccc(-c2nc3c4ccccc4ccn3c2Cc2ccccc2C(F)(F)F)cc1OC	-3	.	3	4	0	.	.
CC(=O)Nc1ccc(NC(=O)COC(=O)c2ccccc2SCC(=O)N2CCCC2)cc1	0	-2	-2	1	-1	.	.
COc1cccc(-c2cn3nc4c(nc3n2)CCCC4)c1	.	-1	.	.	.	.	.
O=C(NC(=S)Nc1ccccc1N1CCCC1)c1ccc(F)cc1	0	0	9.1*	6	0	0	3
CC(=O)c1cc(O)c2ccccc2c1O	0	2	10*	2	0	0	3
